The results in this text go back to PubChem BioAssay (Tox21).

Assay [1] can be described thus: Nuclear factor erythroid 2-related factor 2/antioxidant responsive element (Nrf2/ARE) small molecule agonists: qHTS cell viability counter screen in human keratinocytes (AID 1919968; active means well fitted curve in the direction sought with a large enough effect in the repeat runs; an effect the other way counts as inactive or inconclusive; further: nearly all actives have a fitted effect of over 55% in size; further: potency means the concentration at half of the fitted maximal effect). A digest of the protocol:
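Cells of the KeratinoSens line were plated at 1,500 per well and left for 5 h before compound transfer from DMSO stocks. After a 23 h incubation (37 C, 5% CO2), CellTiter-Fluor was added. Signal was taken as fluorescence intensity 1 h later.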

Assay [2] addresses Gonadotropin-releasing hormone receptor (Homo sapiens) (UniProt P30968). The assay is described as follows: Human gonadotropin-releasing hormone receptor (GnRHR) small molecule agonists, calcium flux assay in GnRHR-HEK293 cells (AID 1920063). Further: nearly all actives have a fitted effect of over 35% in size. A digest of the protocol:
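Compounds dissolved in DMSO are pin-transferred onto dye-loaded GnRHR-HEK293 cells, which were seeded 18 h before at 37 C/5% CO2. Calcium signal is read as fluorescence intensity at 1 s intervals for 3 min.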

The target of assay [3] is KiSS-1 receptor (Homo sapiens) (UniProt Q969F8). As to the kind of experiment: Human kisspeptin (KISS1R) small molecule agonists, calcium flux assay in KISS1R-HEK293 cells (AID 1920064; active means well fitted curve in the direction sought with a large enough effect in the repeat runs; an effect the other way counts as inactive or inconclusive). The method in brief:
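Cell line: HEK293, stable human KISS1R. Dye loading 1 h at 37 C after 18 h culture. Read: kinetic fluorescence, 480/540 nm, 3 min at 1 s intervals.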
For orientation: Calcium flux is commonly read through the fluorescence of an indicator in the cells.

Assay [4] in a line: G protein-coupled receptor (GPCR) small molecule agonists, calcium flux assay: HEK293 wild type cell line counter screen (AID 1920065). A digest of the protocol:
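Tox21 10K compounds, 15 concentrations each in triplicate, pin-transferred in DMSO onto dye-loaded cells; kinetic read at 480/540 nm for 3 min, 1 s intervals.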

The nature of assay [5]: p53 small molecule agonists, cell-based qHTS assay with human liver microsomes (AID 1963577).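 Further: p53 response element beta-lactamase reporter cells with liver microsomes plus NADPH.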 The method in brief: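 Steps: plate p53RE-bla cells, incubate 5 h at 37 C; add compound in DMSO; add microsomes (0.5 mg/mL final) and NADPH (0.5 mg/mL final); incubate 16 h at 37 C; add LiveBLAzer, 2 h RT; read fluorescence.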
On the technique in general: Quantitative high-throughput screening tests each substance at several concentrations.

The nature of assay [6]: p53 small molecule agonists, cell-based qHTS assay with human liver microsomes: qHTS cell viability counter screen (AID 1963579). Further: nearly all actives have a fitted effect of over 45% in size. Further: potency means the concentration at half of the fitted maximal effect. A digest of the protocol:
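After the 460/530 nm beta-lactamase read, CellTiter-Glo was added to the same wells and luminescence measured after 30 min at room temperature, giving viability of p53RE-bla cells treated 16 h with compounds plus microsomes and NADPH.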

Assay [7] is described as follows: p53 small molecule agonists, cell-based qHTS assay with rat liver microsomes: qHTS cell viability counter screen (AID 1963580). Further: nearly all actives have a fitted effect of over 45% in size. Further: potency means the concentration at half of the fitted maximal effect. The method in brief:
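Cytotoxicity counter screen: intracellular ATP read by CellTiter-Glo luminescence in the p53 reporter wells. HCT-116 p53RE-bla cells were treated for 16 h at 37 C alongside rat liver microsomes and NADPH, each 0.5 mg/mL final.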

Assay [8] can be described thus: p53 small molecule agonists, cell-based qHTS assay: qHTS cell viability counter screen (AID 1963581). Further: nearly all actives have a fitted effect of over 45% in size. Further: potency means the concentration at half of the fitted maximal effect. A digest of the protocol: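 ATP content measured by luminescence in HCT-116 p53RE-bla cells treated 16 h at 37 C, same wells as the reporter screen.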
Assay [9] is described as follows: p53 small molecule agonists, cell-based qHTS assay (AID 1963582; active means well fitted activation curve with a large enough effect in the signal ratio in the repeat runs, not every such curve was filed as active; the % refers to the signal ratio). A digest of the protocol: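 16 h compound exposure (37 C) of p53 response element–bla cells, preceded by 5 h recovery at 37 C/5% CO2; read-out via LiveBLAzer B/G FRET substrate, 2 h RT, fluorescence intensity.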
For assay [10], the target named is 5-hydroxytryptamine receptor 2A (Homo sapiens) (UniProt P28223). The assay is described as follows: 5-hydroxytryptamine receptor 2A (HTR2A) small molecule antagonists, cell-based qHTS assay (AID 1963586). Further: nearly all actives have a fitted effect of over 45% in size. Further: potency means the concentration at half of the fitted maximal effect. A digest of the protocol: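 CHO cells stably expressing human HTR2A were plated for 18 h at 37 C, then loaded with calcium dye for 1 h. Compounds were preincubated 5 min at room temperature before DOI (4 nM solution) was added. Kinetic fluorescence was read for 3 min.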
Chain of 5-hydroxytryptamine receptor 2A (Homo sapiens) (P28223 whole entry, looked up): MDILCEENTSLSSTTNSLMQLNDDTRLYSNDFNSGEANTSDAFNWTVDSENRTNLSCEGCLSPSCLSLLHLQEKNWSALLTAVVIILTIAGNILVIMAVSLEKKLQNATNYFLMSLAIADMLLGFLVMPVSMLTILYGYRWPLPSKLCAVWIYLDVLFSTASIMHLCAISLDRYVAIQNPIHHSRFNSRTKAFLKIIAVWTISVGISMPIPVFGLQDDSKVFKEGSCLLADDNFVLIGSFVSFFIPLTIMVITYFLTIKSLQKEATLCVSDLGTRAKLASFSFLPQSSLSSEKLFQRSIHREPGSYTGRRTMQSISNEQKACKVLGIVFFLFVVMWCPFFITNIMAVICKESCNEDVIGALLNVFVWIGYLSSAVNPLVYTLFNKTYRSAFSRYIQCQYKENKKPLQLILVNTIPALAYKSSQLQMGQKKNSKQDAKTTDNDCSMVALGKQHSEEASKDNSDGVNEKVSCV

Assay [11] concerns the target Muscarinic acetylcholine receptor M1 (Homo sapiens) (UniProt P11229). As to the kind of experiment: Cholinergic receptor muscarinic 1 (CHRM1) small molecule antagonists, cell-based qHTS assay (AID 1963588). Further: nearly all actives have a fitted effect of over 40% in size. A digest of the protocol:
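Compounds were tested at 15 concentrations in three independent runs. Dye-loaded CHRM1-CHO cells were exposed 5 min at room temperature before stimulation by acetylcholine added at 50nM. Intracellular calcium was read kinetically on FDSS for 3 min.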

Assay [12] shares this target. The assay is described as follows: Cholinergic receptor muscarinic 1 (CHRM1) small molecule agonists, cell-based qHTS assay (AID 1963589). Further: nearly all actives have a fitted effect of over 35% in size. A digest of the protocol:
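Homogeneous fluorescence calcium flux, agonist mode. Human M1-expressing CHO cells; compound dosed at 15 concentrations, three independent runs; signal sampled every 1 sec.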

A short description of assay [13]: cAMP Responsive Elements (CRE) small molecule agonists, cell-based qHTS assay (AID 1963590). A digest of the protocol: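 HEK 293T cells stably bearing CRE-bla were plated at 2,000 cells per well and rested 18 h. Compounds, positive controls or DMSO were added for 3 h at 37 C. LiveBLAzer B/G substrate was then loaded for 2 h at room temperature.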
The nature of assay [14]: cAMP Responsive Elements (CRE) small molecule antagonists, cell-based qHTS assay (AID 1963591; active means well fitted inhibition curve with a large enough effect in the signal ratio in the repeat runs, not every such curve was filed as active; the % refers to the signal ratio). A digest of the protocol:
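First, CRE-bla HEK293T cells settled 18 h at 37 C. Next, compound and 0.25 uM final NKH477 were applied for 3 h. Last, LiveBLAzer B/G substrate was loaded for 2 h at room temperature.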

Assay [15] concerns the target D(2) dopamine receptor (Homo sapiens) (UniProt P14416). The assay is described as follows: Dopamine D2 receptor (DRD2) small molecule agonists, cell-based qHTS assay (AID 1963594). Further: nearly all actives have a fitted effect of over 35% in size. A digest of the protocol: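 cAMP accumulation in DRD2-HEK293 cells measured by HTRF after 1 h detection; compounds added 10 min before NKH477 (200nM […]) forskolin-analogue stimulation, 30 min at room temperature, with Ro20-1724 present at 0.1 mM final.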

Assay [16] has the same target. As to the kind of experiment: Dopamine D2 receptor (DRD2) small molecule antagonists, cell-based qHTS assay (AID 1963595; active means well fitted inhibition curve with a large enough effect in the signal ratio in the repeat runs, with a control signal flat; the % refers to the signal ratio). The method in brief: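 Cells were plated and grown for 24 h at 37 °C. Ro20-1724 (0.1 mM final) went in first, then compound for 10 min. NKH477 (200 nM) with quinpirole (12 nM) followed for 30 min at RT, then HTRF detection reagents for 1 h.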

The nature of assay [17]: p53 small molecule agonists, cell-based qHTS assay with rat liver microsomes (AID 1963578). A digest of the protocol:
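Metabolic activation is supplied by rat liver microsomes with NADPH (each 0.5 mg/mL final). p53RE-bla cells incubate with compound 16 h at 37 C; reporter activity is measured by LiveBLAzer fluorescence.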

Assay [18] concerns the target 5-hydroxytryptamine receptor 2A (Homo sapiens) (UniProt P28223). As to the kind of experiment: 5-hydroxytryptamine receptor 2A (HTR2A) small molecule agonists, cell-based qHTS assay (AID 1963587). Further: nearly all actives have a fitted effect of over 30% in size. The method in brief:
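Kinetic calcium-flux fluorescence (2 min, 1 sec intervals) after compound addition in agonist mode. HTR2A-CHO cells were cultured 18 h, then dye-loaded 1 h at 37 C.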

Assay [19] addresses Beta-2 adrenergic receptor (Homo sapiens) (UniProt P07550). As to the kind of experiment: Adrenergic beta2 receptor (ADRB2) small molecule antagonists, cell-based qHTS assay (AID 1963592). Further: series mostly up to about 92 µM; nearly all actives have a fitted effect of over 50% in size. A digest of the protocol:
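Assay format: CHO-ADRB2 cells, 18-20hr seeding at 37C/5% CO2, then compound plus 1nM isoproterenol agonist mix for 0.5hr RT. Homogeneous time-resolved fluorescence cAMP detection after 1hr, expressed as 665/615 nm ratio.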

Structures are written as SMILES. Inconclusive results are not listed. Active and inactive are the calls of the source. Unless noted, the call rests on the fitted dose curve.

Chain of Gonadotropin-releasing hormone receptor (Homo sapiens) (P30968 whole entry, looked up): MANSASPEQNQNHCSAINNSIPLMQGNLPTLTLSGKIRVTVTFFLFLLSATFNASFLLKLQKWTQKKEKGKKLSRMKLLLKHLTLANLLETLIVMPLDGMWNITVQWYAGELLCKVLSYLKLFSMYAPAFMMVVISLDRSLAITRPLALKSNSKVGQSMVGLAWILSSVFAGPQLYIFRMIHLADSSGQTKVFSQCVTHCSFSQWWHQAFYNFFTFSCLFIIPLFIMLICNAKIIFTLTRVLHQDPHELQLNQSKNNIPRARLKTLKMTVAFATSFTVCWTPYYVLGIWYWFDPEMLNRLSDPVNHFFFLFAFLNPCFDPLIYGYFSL
Chain of D(2) dopamine receptor (Homo sapiens) (P14416 whole entry, looked up): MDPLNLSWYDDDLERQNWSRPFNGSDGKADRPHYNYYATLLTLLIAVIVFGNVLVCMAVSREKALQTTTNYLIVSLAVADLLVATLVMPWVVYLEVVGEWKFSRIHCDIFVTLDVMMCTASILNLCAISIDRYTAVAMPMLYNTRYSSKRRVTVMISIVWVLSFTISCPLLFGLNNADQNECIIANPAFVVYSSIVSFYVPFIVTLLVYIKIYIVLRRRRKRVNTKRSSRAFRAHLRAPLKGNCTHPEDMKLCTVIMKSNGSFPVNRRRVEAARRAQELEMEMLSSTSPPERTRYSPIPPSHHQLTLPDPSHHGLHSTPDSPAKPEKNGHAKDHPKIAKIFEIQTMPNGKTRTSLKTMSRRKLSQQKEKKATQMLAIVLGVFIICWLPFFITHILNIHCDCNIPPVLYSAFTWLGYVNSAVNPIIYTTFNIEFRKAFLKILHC
Chain of KiSS-1 receptor (Homo sapiens) (Q969F8 whole entry, looked up): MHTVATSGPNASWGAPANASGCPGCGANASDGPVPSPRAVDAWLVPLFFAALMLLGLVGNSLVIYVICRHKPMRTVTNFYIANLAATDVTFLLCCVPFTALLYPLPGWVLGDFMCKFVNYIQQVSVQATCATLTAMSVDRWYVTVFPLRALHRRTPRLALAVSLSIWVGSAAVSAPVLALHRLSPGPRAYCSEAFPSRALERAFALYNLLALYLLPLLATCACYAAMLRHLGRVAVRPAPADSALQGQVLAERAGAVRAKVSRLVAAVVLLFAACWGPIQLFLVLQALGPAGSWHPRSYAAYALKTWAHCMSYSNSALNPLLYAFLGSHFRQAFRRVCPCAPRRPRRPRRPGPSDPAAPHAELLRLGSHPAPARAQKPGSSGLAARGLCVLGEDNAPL
Chain of Beta-2 adrenergic receptor (Homo sapiens) (P07550 whole entry, looked up): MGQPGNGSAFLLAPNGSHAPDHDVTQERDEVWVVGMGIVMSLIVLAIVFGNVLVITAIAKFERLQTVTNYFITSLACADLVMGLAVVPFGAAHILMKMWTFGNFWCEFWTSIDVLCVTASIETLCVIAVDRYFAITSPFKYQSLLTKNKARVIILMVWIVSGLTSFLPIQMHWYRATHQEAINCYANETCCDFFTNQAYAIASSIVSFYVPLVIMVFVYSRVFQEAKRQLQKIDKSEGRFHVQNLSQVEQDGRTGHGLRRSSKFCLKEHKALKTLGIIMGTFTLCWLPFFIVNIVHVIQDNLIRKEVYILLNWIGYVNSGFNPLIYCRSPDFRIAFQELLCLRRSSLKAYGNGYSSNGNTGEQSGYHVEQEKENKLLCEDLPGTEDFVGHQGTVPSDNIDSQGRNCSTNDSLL
Chain of Muscarinic acetylcholine receptor M1 (Homo sapiens) (P11229 whole entry, looked up): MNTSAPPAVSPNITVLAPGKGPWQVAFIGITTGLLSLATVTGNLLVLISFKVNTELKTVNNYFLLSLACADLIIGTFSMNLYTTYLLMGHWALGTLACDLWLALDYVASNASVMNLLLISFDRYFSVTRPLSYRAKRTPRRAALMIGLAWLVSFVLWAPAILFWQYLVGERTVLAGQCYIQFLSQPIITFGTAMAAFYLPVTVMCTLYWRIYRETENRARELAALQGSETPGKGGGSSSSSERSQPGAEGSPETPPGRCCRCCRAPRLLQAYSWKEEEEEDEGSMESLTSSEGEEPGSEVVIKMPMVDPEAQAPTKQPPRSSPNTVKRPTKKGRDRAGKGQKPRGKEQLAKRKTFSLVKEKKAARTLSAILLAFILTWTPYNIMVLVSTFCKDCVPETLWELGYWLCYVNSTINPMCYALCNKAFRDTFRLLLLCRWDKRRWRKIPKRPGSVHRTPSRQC

On to `CCCCCCBr`, for which the Potency entry in assay [1], in [2], in assay [3], in assay [4], in assay [5] and in assay [6] was “inactive” each time. Besides, the Potency entry in [7], in assay [8], in assay [9], in assay [10], in assay [11] and in assay [12] was “inactive” throughout. Also, the Potency result in assay [13], in assay [14], in assay [15] and in assay [16] was “inactive” in each case.
Consider `CC1CCCCC1NC(=O)Nc1ccccc1` (stereo not given), for which the Potency result in assay [1], in assay [2], in [3], in assay [4], in [5] and in [17] was “inactive” in each case. The Potency result in [6], in assay [10], in assay [18], in assay [11], in [12] and in assay [13] was “inactive” in each case. In addition, the Potency result in assay [14], in assay [19], in assay [15] and in [16] was “inactive” each time.
For `CC(C)(c1ccc(O)c(-c2ccccc2)c1)c1ccc(O)c(-c2ccccc2)c1`, the Potency in assay [1] is 13.7 µM (active); in assay [6], 18.2 µM (active); in [7], 20.4 µM (active); in assay [8] it was 20.4 µM (active); in assay [10], 18.8 µM (active). Also, the Potency result in [2], in assay [3], in assay [4], in assay [5], in assay [17] and in [18] was “inactive” in each case. In addition, the Potency entry in assay [11], in assay [12] and in assay [15] was “inactive” each time.
`O=C1CCCCC1Cl` (stereo not given): the Potency result in [1], in assay [2], in [3], in assay [4], in [5] and in [17] was “inactive” in each case. The Potency entry in assay [6], in assay [8], in [10], in assay [18], in assay [11] and in [12] was “inactive” in each case. Besides, the Potency result in [13], in assay [14], in assay [19] and in [16] was “inactive” throughout.
With `Cc1ncc(C[n+]2csc(CCO)c2C)c(N)n1`, the Potency entry in assay [1], in assay [2], in [3], in assay [4], in assay [5] and in assay [17] was “inactive” in each case. Besides, the Potency result in assay [9], in assay [10], in assay [18], in assay [11], in assay [12] and in [13] was “inactive” each time. The Potency entry in [14], in assay [15] and in assay [16] was “inactive” throughout.
For the compound `C=CC(=O)OC`, the Potency result in [1], in assay [2], in assay [3], in [4], in [5] and in assay [6] was “inactive” throughout. Further, the Potency entry in assay [7], in assay [8], in assay [9], in assay [10], in assay [18] and in [11] was “inactive” in each case. Further, the Potency result in assay [12], in assay [13], in assay [19], in [15] and in assay [16] was “inactive” in each case.
Regarding `O=C1c2ccccc2C(=O)C1C(=O)C(c1ccccc1)c1ccccc1`, the Potency entry in assay [1], in assay [2], in assay [3], in [4], in assay [17] and in [6] was “inactive” throughout. The Potency result in assay [7], in [8], in [10], in assay [18], in assay [11] and in assay [12] was “inactive” in each case. For the same compound, the Potency entry in assay [14], in assay [19], in [15] and in [16] was “inactive” in each case.
